Hits are enriched below; roughly 4.8% of the tested compounds scored in any of these assays.
CSC inhib – cancer stem cell inhibition; cancer stem cell-like cells viability, luminescence; inhibition, % at 7.5 µM; hit rate 1.1% among 300,000; in the data active = inhibition above about 75%; inconclusive = no clear call, values can overlap the other calls; tested in HMLE shEcad cells
Calb FLC – C. albicans growth modulation with fluconazole; C. albicans CaCi-2 (fluconazole-resistant clinical isolate) + fluconazole, Alamar Blue growth, 48 h; growth inhibition, % (test concentration not listed); hit rate 0.57% among 300,000; AID 1979;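 active = growth inhibition above about 58% in most replicates, limit read from the data, passing the limit was not always enough; inconclusive = exactly half the replicates above a set limit; inactive = most replicates below a set limit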;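 also: all wells also contain fluconazole at 8 µg/ml as a sub-toxic cotreatment; 0% = median of DMSO wells and 100% = median of geldanamycin control wells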
Mdm2 MdmX PPI – disrupts the human Mdm2-MdmX interaction; O15151+Q00987; SaOS-2 split-luciferase Mdm2/MdmX complementation, luminescence; inhibition, % at 8 µM; hit rate 3% among 330,000;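 active = inhibition of at least 50% at 8 µM in the primary screen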
Target sequence (O15151 whole entry, looked up): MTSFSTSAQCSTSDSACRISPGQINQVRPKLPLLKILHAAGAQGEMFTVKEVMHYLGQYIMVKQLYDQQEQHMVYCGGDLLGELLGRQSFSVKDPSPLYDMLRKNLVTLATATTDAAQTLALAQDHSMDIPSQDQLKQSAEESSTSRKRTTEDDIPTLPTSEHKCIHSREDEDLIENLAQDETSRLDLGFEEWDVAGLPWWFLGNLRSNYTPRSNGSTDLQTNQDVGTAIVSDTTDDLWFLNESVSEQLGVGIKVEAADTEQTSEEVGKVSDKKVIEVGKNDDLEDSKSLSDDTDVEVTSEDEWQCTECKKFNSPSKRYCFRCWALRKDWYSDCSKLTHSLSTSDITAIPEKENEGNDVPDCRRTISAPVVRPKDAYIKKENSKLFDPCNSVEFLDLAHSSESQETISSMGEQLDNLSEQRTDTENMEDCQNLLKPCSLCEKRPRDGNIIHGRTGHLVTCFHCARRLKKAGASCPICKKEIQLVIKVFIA
Target sequence (Q00987 whole entry, looked up): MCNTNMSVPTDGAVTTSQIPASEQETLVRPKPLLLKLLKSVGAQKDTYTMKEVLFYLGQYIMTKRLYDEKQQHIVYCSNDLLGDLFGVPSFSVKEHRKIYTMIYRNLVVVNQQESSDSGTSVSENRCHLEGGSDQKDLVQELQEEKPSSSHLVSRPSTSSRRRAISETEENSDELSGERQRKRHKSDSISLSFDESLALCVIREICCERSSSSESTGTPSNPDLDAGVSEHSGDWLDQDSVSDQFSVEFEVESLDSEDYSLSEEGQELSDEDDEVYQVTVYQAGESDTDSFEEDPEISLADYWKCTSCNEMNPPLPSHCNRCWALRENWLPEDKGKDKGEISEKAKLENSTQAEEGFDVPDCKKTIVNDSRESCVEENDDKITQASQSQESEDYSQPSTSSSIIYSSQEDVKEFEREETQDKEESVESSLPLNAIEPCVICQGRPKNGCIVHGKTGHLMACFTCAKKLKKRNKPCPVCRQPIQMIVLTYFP
MPTP inh – permeability transition pore inhibition. isolated mouse mitochondria, Ca2+ swelling absorbance, 30 min. inhibition, % at 10 µM. AID 602449. hit rate 1.4% among 360,000;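 active = inhibition of 50% or more, scaled per plate between neutral and stimulator controls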;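 also: 0% = DMSO wells given calcium and 100% = 1 mM EGTA wells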
Beta apoptosis – blocks beta cell apoptosis; INS-1E cytokine-induced death, ATP luminescence, 48 h; percent of positive-control rescue, neutral wells zero; protection from apoptosis, % (test concentration not listed); hit rate 0.8% among 300,000; AID 435005;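 active = Every replicate reaches about 75%, or at least half do and their mean reaches it too, limit read from the data; inconclusive = At least half of replicates reach the limit but their mean does not; inactive = Under half of replicates reach the limit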;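 also: 0% = cytokine-treated negative control wells and 100% = positive control rescue; higher means more ATP so stronger rescue from cytokine killing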
Mdm2-MdmX conf – human Mdm2/MdmX binding inhibition, confirmed | shares compounds with Mdm2 MdmX PPI | luminescent assay | inhibition, % at 8 µM | hit rate 55% among 10,000; in the data active = inhibition above about 40%
Full FLuc ctr – full-length luciferase inhibition in Mdm2/MdmX counter-screen. shares compounds with Mdm2 MdmX PPI. SaOS-2 full-length luciferase counterscreen, luminescence. inhibition, % at 8 µM. hit rate 77% among 6,200;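 active = mean inhibition at 8 µM reaching about 37%, which flags the compound as non-specific, limit read from the data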;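 also: p53-null SaOS-2 cells with luciferase driven by a doxycycline-inducible promoter; compound on cells about two nights before reading with doxycycline added after day one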
Rh123 counter – membrane potential counter-screen of mitochondrial pore inhibitors; shares compounds with MPTP inh; isolated mitochondria, Rhodamine 123 fluorescence; inhibition, % at 10 µM; hit rate 78% among 5,000; in the data active = inhibition above about 22%;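 also: 0% = DMSO vehicle and 100% = positive control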
MPTP swell DR – MPTP inhibition, dose response swelling confirmation | shares compounds with MPTP inh | isolated mitochondria swelling, absorbance | IC50, µM | hit rate 58% among 780; in the data active = IC50 below about 20 µM
MPTP cs DR – MPTP inhibitor counter-screen activity, dose response; IC50, µM; shares compounds with MPTP inh; hit rate 49% among 780; isolated mitochondria counterscreen, fluorescence read-out; in the data active = IC50 below about 80 µM
* = called active by the depositor; i = inactive; ? = inconclusive; . = no result shown.

SMILES	CSC inhib	Calb FLC	Mdm2 MdmX PPI	MPTP inh	Beta apoptosis	Mdm2-MdmX conf	Full FLuc ctr	Rh123 counter	others
CCOC(=O)c1ccc(NC(=O)Nc2ccon2)cc1	78*	20	53*	50*	23	43*	115*	65*
O=C(Nc1ccc2ccccc2c1)C(c1ccccc1)C1CCCC1 (configuration not stated)	42	-25	57*	79*	29	59*	78*	62*
COCC(=O)N[C@H]1C=C[C@@H](CC(=O)OC)O[C@@H]1CO	.	.	.	0	.	.	.	.
Nc1nc2ccc([N+](=O)[O-])cc2[nH]1	-3	3	31	-1	.	.	.	.
COc1ccc(NC(=O)CSCC(=O)NCc2cccc(C(F)(F)F)c2)cc1	3	.	9	2	3	.	.	.
Cc1ccc2nc3c(c(Nc4ccc5c(c4)OCCO5)c2c1)CCC3	-1	11	56*	54*	21	15	.	76*
CCOC(=O)c1sc(NC(=O)Nc2cccc(Cl)c2)cc1C	-5	-10	78*	79*	101*	71*	34	49*
COc1ccc(OC)c(/C=C/C(=O)NC2=NCCS2)c1	-7	-12	19	0	-2	.	.	.
COc1cc(CNCCCN2CCOCC2)cc(Br)c1OCc1ccc(Cl)cc1	-9	1	69*	74*	19	45*	59*	-9
COc1ccc(NC(=O)Nc2cc(C)ccc2OC)cc1	4	-10	23	2	-3	.	.	.
CCOc1ccc(C(c2c(NC(=O)c3ccccc3)sc(C)c2C)N2CCN(CCO)CC2)cc1 (configuration not stated)	29	-4	15	0	3	.	.	.
CSc1ccccc1C(=O)C1CCCN(S(=O)(=O)c2c(C)noc2C)C1 (configuration not stated)	-2	8	-19	-1	-2	.	.	.
CCCCCCc1cc2cc(S(=O)(=O)c3ccc(F)cc3)c(=O)oc2cc1O	30	-3	57*	81*	3	51*	85*	93*
O=C1NC(Cc2ccc(O)cc2)c2nc3ccc(Br)cc3c(=O)n2-c2ccc(Cl)cc21 (configuration not stated)	12	.	-6	.	6	.	.	.
COc1cccc2sc(Nc3nnc(-c4cccs4)o3)nc12	63	-7	20	0	68	.	.	.
C=C(C)COC(=O)c1ccccc1C(=O)OCC1(C)CO1 (configuration not stated)	.	.	.	0	.	.	.	.
Cn1cc(CN2CCCC(C(=O)Nc3cccc(-n4cccn4)c3)C2)cn1 (configuration not stated)	-1	0	18	-3	-6	.	.	.
O=c1[nH]c2ccccc2nc1-c1ccccc1	0	-4	-4	0	2	.	.	.
CC(C)(C)OC(=O)NCCCCCc1cn([C@@H](CO)C(=O)NCCCCCCCCCCC(=O)N2CCN(C(=O)OC(C)(C)C)CC2)nn1	18	.	62*	99*	109*	6	.	109*
COc1cc2c3c(c1)c(C1=NC(=S)NC1=O)c(O)n3C(C)(C)C=C2C	9	0	27	7	3	.	.	.
CSc1ncc(OCc2ccccc2)c(=O)[nH]1	-2	41	-10	2	-5	.	.	.
O=C(CNC(=O)c1ccccc1Br)N/N=C/c1cc(Br)ccc1O	31	-4	36	3	43	.	.	.
CN(C)CCOc1ccc(-c2c(-c3ccccc3)sc3ccccc23)cc1	142*	.	100*	104*	83*	30	.	-17
CCC/C(C)=N/NC(=O)c1ccccc1O	-14	-6	14	0	-2	.	.	.
Cc1ccc(OC(F)F)c(NC(=O)Nc2cccc(C(F)(F)F)c2)c1	5	-27	88*	96*	66	59*	24	73*
SMILES	CSC inhib	Calb FLC	Mdm2 MdmX PPI	MPTP inh	Beta apoptosis	Mdm2-MdmX conf	Full FLuc ctr	Rh123 counter	others
CCNC(=O)C1(C)CCCN(C(=O)c2ccc(F)c(C)c2)C1 (configuration not stated)	.	.	.	-1	.	.	.	.
COC(=O)[C@]12CCCCC=C1N(Cc1cccc3ccccc13)C(=O)[C@H](CC(=O)NCc1cccs1)C2	.	.	.	0	.	.	.	.
O=[N+]([O-])c1cc(C(F)(F)F)cc([N+](=O)[O-])c1NCCNC(=S)Nc1ccc(Cl)c(Cl)c1	107*	0	90*	76*	.	46*	55*	69*
CCc1ccc2c(c1)NC(=O)C2(C)Cc1ccccc1OC (configuration not stated)	.	.	.	0	.	.	.	.
CC(C)C[C@H]1CN(CCCC[C@@H]2CNC(=O)C(=O)N2CC2CCCCC2)C(=O)C(=O)N1Cc1ccccc1	.	.	.	0	.	.	.	.
CCCc1c(NC(=O)Nc2ccc(F)cc2)cnn1-c1ccc(Cl)cc1	25	3	61*	88*	2	32	.	74*
COc1cc(C(=O)N/N=C/c2ccc(OC)c(CN3CCN(c4ccc(F)cc4)CC3)c2)ccc1O	2	-4	20	0	4	.	.	.
CCCCNc1c(-c2cccc(-c3ccc(OC)cc3)c2)nc2ccc(C)cn12	114*	9	99*	56*	92*	56*	66*	77*
Cc1ccc(C(=O)N2CCCCC2C(=O)O)cc1S(=O)(=O)N1CCCCC1 (configuration not stated)	-1	.	12	-3	-4	.	.	.
COc1cc2ccccc2cc1C(=O)N(CCN(C)C)c1nc2c(OC)ccc(OC)c2s1	37	37	61*	67*	-1	22	66*	-8	MPTP swell DR=>100;MPTP cs DR=52*
O=S(=O)(Nc1ccc(O)c2ccccc12)c1ccc(F)cc1	28	49	23	5	69	.	.	.
CCCCCCc1cc2cc(C(=O)Nc3ccccc3OC)c(=O)oc2cc1O	19	-1	95*	57*	19	9	.	-5	MPTP swell DR=2.6*;MPTP cs DR=<2.5*
COc1ccc(-c2nc(-c3cccc(C)c3)nc(N3CCN(C)CC3)c2C#N)cc1	-7	-4	66*	91*	3	74*	57*	1	MPTP swell DR=i;MPTP cs DR=>80
Cc1ccccc1NC(=O)c1ccc(CN2CCC(Cc3ccccc3)CC2)cc1	-6	1	58*	56*	4	35	82*	-8	MPTP swell DR=12*;MPTP cs DR=36*

Assay outcomes (PubChem BioAssay)
